Test in all cases: DAPPL (digital affinity profiling via proximity ligation, sequencing); 10 mM Tris-HCl pH 7.5, 50 mM NaCl, 1 mM DTT, 4% glycerol, room temperature, 30 min; GST-TFs on glutathione beads, 16-mer random dsDNA library, 0.1% formaldehyde crosslink after washing; high values mean tight binding
Holding throughout (details): protein: recombinant; tags: N-terminal GST; dsDNA, one strand shown

The target in one test is T1, FLI1 (Homo sapiens, UniProt Q01543 1-452).
T1 sequence: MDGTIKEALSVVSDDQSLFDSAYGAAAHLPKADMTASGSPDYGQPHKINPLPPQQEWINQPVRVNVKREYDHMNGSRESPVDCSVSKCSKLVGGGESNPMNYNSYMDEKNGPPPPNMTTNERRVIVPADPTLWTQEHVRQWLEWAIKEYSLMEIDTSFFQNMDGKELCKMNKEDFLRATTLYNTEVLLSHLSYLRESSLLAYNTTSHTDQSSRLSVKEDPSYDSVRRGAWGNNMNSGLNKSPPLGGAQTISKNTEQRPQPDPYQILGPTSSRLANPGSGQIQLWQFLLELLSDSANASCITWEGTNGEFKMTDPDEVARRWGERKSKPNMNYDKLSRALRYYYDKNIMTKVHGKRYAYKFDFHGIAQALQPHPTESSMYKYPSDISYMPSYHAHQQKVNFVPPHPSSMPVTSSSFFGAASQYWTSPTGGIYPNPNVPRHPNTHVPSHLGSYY
The method in brief:
(§1)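 Pools of DNA-barcoded human transcription factors, expressed in yeast as GST fusions on glutathione beads and combined with a tag-only sample, were incubated with 200 nmole of a 16-mer random double-stranded DNA library. Incubation took 30 min at room temperature in Tris/NaCl/DTT/glycerol buffer and was followed by washing, 0.1% formaldehyde crosslinking, proximity ligation (BsaI/T4 ligase, 1 h, 37 °C), PCR amplification and sequencing on an Illumina NextSeq500. Binding signal is the ratio of a hexamer's read frequency for a factor to its frequency for the tag-only sample.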

The next test has as its target T2, ELK1 (Homo sapiens, UniProt P19419 1-428).
T2 sequence: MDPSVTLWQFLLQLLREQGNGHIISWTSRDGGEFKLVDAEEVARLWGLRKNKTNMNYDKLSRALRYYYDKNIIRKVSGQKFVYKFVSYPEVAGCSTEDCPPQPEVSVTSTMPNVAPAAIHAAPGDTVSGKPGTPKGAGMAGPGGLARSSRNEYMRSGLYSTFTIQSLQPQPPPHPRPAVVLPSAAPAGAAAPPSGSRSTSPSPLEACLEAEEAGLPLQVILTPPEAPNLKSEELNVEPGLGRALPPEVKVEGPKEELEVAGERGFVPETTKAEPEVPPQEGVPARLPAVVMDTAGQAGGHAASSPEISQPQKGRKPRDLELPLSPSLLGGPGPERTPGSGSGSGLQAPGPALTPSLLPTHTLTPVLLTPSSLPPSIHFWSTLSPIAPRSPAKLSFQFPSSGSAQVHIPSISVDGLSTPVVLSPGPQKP
The method in brief: as §1

A further test has as its target T3, GABPA (Homo sapiens, UniProt Q06546 1-454).
T3 sequence: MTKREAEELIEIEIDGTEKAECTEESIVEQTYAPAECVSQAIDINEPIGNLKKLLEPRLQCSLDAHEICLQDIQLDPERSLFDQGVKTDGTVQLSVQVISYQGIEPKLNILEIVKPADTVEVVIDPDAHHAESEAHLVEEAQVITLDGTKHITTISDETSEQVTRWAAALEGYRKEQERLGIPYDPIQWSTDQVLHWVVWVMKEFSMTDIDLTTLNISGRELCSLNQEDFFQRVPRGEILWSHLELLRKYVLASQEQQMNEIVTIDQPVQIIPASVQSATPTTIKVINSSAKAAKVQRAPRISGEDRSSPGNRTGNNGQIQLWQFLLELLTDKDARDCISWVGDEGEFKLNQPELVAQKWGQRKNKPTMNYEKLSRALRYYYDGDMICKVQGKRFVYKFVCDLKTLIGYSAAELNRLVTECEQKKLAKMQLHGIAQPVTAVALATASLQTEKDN
The gist of the method:
as §1

The target of the next test is ELF1 (Homo sapiens, UniProt P32519 1-619). The method in brief: as §1
In the next test the target is T4, EHF (Homo sapiens, UniProt Q9NZC4 1-300).
T4 sequence: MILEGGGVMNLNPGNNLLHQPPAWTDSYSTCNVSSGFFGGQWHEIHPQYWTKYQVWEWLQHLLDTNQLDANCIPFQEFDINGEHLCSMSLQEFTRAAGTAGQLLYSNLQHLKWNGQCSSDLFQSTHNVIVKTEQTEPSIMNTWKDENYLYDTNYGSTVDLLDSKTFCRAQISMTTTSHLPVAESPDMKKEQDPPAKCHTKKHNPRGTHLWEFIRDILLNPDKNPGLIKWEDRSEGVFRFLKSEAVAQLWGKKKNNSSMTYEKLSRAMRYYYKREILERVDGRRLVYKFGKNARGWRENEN
The gist of the method: as §1

The next test concerns the target T5, FEV (Homo sapiens, UniProt Q99581 1-238).
T5 sequence: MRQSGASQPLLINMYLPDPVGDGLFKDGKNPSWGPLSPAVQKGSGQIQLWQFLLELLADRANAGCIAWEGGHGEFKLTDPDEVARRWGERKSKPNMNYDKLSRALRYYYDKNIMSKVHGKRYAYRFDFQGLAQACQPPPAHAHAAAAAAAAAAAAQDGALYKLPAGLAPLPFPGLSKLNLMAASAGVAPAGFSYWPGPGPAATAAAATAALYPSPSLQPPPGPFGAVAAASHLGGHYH
The method in brief:
as §1

A further test concerns the target ETV5 (Homo sapiens, UniProt P41161 1-510). The gist of the method:
as §1

In another test the target is T6, SPIC (Homo sapiens, UniProt Q8N5J4 1-248).
T6 sequence: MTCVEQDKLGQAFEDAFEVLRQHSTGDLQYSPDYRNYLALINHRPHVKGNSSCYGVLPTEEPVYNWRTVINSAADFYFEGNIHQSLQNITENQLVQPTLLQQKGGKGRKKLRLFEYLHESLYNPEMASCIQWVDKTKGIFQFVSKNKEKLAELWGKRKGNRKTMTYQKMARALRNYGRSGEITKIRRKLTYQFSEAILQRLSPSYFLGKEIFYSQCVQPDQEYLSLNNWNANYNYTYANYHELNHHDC
The gist of the method: as §1

A further test concerns the target ELF4 (Homo sapiens, UniProt Q99607 1-663). The method in brief: as §1
The target of another test is ETV1 (Homo sapiens, UniProt P50549 1-477). The method in brief:
as §1

The target in another test is T7, ERF (Homo sapiens, UniProt P50548 1-548).
T7 sequence: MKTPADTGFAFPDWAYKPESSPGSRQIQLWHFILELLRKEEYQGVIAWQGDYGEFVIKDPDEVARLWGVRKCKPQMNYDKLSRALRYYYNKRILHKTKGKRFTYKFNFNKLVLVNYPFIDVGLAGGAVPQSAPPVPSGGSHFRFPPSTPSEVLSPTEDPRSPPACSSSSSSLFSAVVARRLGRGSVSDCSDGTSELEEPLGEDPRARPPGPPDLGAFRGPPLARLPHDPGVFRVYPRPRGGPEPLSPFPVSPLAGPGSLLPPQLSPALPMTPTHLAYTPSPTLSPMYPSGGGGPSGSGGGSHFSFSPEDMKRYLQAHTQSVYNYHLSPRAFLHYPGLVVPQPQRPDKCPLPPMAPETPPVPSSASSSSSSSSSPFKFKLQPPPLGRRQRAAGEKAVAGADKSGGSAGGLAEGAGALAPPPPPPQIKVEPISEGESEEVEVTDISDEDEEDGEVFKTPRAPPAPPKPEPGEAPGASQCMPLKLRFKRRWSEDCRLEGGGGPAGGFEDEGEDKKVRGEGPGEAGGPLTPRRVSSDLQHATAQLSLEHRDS
The gist of the method: as §1

The target of a further test is T8, ETV3L (Homo sapiens, UniProt Q6ZN32 1-361).
T8 sequence: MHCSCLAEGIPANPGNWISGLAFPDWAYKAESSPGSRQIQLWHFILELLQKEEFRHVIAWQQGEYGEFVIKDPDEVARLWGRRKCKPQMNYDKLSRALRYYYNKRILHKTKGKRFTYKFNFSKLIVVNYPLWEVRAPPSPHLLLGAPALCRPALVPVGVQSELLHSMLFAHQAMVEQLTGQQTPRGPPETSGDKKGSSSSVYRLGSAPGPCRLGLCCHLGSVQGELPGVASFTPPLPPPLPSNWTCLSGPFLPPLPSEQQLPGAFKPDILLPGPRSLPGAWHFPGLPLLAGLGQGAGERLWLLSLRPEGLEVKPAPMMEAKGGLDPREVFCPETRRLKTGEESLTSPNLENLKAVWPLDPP
The gist of the method:
as §1

The next test has as its target T9, ETS2 (Homo sapiens, UniProt P15036 1-469).
T9 sequence: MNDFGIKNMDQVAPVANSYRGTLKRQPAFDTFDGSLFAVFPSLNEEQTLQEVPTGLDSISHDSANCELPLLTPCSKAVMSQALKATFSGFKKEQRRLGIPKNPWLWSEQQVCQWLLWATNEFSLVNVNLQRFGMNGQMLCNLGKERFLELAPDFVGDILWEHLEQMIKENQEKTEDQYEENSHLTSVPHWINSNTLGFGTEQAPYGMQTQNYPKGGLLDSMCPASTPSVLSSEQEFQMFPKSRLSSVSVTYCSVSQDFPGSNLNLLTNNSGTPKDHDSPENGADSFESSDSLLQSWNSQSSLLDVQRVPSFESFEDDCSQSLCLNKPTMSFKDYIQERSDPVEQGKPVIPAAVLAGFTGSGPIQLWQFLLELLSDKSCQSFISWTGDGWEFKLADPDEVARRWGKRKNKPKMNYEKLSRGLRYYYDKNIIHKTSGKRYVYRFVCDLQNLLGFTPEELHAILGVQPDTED
The gist of the method: as §1

In another test the target is T10, ELF5 (Homo sapiens, UniProt Q9UKW6-2 1-255).
T10 sequence: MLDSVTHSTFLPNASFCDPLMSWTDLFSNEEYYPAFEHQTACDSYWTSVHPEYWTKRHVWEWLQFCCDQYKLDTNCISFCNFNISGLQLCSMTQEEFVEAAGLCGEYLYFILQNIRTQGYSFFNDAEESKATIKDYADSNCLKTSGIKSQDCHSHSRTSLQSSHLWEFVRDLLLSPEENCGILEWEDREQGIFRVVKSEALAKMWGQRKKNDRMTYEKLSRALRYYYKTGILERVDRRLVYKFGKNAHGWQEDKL
The method in brief: as §1

The target in the next test is T11, ETV3 (Homo sapiens, UniProt P41162-2 1-143).
T11 sequence: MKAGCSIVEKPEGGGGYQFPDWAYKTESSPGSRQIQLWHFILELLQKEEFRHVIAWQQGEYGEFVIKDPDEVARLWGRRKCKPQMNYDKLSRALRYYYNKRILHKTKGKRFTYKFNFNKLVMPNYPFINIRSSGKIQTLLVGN
The method in brief: as §1

Another test concerns the target ETV6 (Homo sapiens, UniProt P41212 1-452). The method in brief: as §1

Sequence of ETV5 (P41161 whole entry): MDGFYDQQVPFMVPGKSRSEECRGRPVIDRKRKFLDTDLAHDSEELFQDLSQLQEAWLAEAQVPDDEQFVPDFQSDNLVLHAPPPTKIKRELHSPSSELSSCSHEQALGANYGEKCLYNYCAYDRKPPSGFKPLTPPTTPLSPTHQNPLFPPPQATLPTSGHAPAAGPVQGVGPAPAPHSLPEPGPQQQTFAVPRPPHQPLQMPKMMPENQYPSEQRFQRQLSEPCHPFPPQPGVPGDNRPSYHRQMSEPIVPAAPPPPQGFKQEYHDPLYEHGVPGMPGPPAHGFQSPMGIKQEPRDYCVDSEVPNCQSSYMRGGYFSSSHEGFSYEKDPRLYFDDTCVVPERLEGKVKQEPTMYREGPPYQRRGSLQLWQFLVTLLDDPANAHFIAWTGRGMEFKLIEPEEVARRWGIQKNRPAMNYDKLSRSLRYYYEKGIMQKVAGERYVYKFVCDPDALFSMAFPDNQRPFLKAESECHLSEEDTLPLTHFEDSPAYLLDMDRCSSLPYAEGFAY
Sequence of ETV6 (P41212 whole entry): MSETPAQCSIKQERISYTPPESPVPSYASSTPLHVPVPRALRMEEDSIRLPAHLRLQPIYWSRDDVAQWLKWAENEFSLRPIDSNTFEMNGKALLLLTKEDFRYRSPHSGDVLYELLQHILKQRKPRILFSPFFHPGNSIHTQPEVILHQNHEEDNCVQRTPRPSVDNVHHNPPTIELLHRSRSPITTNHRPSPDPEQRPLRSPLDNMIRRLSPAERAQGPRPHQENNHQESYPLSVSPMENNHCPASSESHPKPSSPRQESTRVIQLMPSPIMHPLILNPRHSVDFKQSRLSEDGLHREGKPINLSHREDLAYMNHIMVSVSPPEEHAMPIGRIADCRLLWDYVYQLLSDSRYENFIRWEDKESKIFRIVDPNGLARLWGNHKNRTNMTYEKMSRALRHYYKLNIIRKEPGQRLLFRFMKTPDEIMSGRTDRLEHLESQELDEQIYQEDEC
Sequence of ELF4 (Q99607 whole entry): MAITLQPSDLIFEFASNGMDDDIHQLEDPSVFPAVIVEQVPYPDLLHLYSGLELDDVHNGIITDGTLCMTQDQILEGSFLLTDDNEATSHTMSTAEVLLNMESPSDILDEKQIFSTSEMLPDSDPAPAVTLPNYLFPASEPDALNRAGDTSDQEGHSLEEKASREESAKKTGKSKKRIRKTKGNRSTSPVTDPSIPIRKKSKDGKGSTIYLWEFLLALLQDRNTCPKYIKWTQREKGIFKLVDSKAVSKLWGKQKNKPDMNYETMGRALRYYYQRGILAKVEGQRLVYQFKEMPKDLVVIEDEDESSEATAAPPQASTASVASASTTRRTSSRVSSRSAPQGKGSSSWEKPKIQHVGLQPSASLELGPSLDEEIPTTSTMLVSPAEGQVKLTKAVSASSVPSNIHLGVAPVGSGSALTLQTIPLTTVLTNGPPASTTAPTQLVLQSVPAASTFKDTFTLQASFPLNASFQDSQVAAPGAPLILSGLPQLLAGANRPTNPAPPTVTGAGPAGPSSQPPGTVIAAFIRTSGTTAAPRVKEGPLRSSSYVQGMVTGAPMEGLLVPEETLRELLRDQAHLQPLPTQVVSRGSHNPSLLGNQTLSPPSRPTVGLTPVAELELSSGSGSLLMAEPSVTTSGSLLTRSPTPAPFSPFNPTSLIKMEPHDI
Sequence of ETV1 (P50549 whole entry): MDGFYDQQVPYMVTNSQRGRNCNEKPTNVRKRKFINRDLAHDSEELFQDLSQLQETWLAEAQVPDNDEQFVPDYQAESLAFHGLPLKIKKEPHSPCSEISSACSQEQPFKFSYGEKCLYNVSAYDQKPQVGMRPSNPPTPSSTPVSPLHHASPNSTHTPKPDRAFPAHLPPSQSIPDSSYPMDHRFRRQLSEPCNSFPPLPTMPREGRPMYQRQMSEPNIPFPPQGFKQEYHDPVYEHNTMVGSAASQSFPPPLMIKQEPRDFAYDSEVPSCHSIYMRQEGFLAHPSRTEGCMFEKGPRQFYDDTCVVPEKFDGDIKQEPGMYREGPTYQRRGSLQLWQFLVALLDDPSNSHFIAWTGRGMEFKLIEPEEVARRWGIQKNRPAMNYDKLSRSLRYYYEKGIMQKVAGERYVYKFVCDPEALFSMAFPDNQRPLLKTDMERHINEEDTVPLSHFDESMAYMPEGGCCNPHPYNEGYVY
Sequence of ELF1 (P32519 whole entry): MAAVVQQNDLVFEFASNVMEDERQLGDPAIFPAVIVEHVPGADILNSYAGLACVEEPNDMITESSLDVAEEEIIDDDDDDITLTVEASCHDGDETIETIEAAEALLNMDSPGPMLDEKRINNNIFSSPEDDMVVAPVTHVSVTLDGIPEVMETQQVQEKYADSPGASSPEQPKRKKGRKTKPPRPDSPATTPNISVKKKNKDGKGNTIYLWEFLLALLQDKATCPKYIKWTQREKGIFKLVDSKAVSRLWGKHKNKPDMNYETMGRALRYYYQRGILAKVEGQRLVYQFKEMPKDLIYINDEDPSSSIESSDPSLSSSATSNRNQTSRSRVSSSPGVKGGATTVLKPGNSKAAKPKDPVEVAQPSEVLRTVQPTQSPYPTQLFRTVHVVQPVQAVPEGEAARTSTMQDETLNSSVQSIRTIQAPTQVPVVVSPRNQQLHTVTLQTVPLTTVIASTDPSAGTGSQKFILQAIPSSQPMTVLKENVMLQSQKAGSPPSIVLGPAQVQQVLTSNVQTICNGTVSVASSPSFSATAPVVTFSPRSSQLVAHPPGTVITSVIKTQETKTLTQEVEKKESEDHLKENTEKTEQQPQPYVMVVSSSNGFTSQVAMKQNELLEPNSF

As to AAGGCA, the binding signal is 1.02 fold enrichment (6-mer frequency, TF over GST control) with FLI1; 1.05 fold enrichment (6-mer frequency, TF over GST control) with ELK1; 1.03 fold enrichment (6-mer frequency, TF over GST control) with GABPA; 1 fold enrichment (6-mer frequency, TF over GST control) in the test with ELF1; 1.09 fold enrichment (6-mer frequency, TF over GST control) with EHF; 1.07 fold enrichment (6-mer frequency, TF over GST control) with FEV. Besides, the binding signal with ETV5 is 1 fold enrichment (6-mer frequency, TF over GST control); with SPIC, 1.01 fold enrichment (6-mer frequency, TF over GST control); with ELF4, 1.03 fold enrichment (6-mer frequency, TF over GST control); with ETV1 it was 1.1 fold enrichment (6-mer frequency, TF over GST control); with ERF, 1.04 fold enrichment (6-mer frequency, TF over GST control); with ETV3L, 1.04 fold enrichment (6-mer frequency, TF over GST control). The binding signal in the test with ETS2 is 1.08 fold enrichment (6-mer frequency, TF over GST control); in the test with ELF5, 1.05 fold enrichment (6-mer frequency, TF over GST control); with ETV3, 1.07 fold enrichment (6-mer frequency, TF over GST control); with ETV6 it was 1.03 fold enrichment (6-mer frequency, TF over GST control).

Source of the values: article PMC7862700, “An all-to-all approach to the identification of sequence-specific readers for epigenetic DNA modifications on cytosine”.
